Over roughly 33,000 sequences, “E-score (-0.5 to 0.5)” has its median near -0.0034; the highest 2% begin near 0.25. The full list was thinned out, with the highest values kept by preference.
Target: T1, Yap3 (UniProt P38749)
T1 sequence: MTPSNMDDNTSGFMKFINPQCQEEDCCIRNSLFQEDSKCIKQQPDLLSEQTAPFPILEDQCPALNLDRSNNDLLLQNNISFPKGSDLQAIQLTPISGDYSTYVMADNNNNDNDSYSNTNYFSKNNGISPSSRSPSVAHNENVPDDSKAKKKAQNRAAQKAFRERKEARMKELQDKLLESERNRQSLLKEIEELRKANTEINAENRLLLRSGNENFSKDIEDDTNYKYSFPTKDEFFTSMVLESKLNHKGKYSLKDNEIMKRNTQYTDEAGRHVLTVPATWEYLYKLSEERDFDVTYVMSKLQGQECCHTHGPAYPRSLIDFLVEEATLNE
Test: PBM E-score (8-mer binding enrichment) (E-score (-0.5 to 0.5)); higher = stronger / more preferred TF binding
Details: protein concentration: 100 nM; construct: GST-full length
Procedure: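 Universal 'all 10-mer' protein binding microarrays (Agilent AMADID 015681) probed with GST-tagged S. cerevisiae TFs (full-length or DBD) made by in vitro transcription/translation (PURExpress), about 100-200 nM. Bound TF was detected with fluorescent anti-GST. Each ungapped 8-mer (which stands for itself and its reverse complement) is scored by the PBM enrichment score (E-score), a modified Wilcoxon-Mann-Whitney statistic from -0.5 to +0.5, computed with the Universal PBM Analysis Suite. Scale: above 0.35 generally sequence-specific binding.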

Row | Sequence | PBM E-score
1 | TATTATAA | 0.281
2 | CTACTCTA | 0.148
3 | CTTTATAA | 0.206
4 | CAATTAGA | 0.0631
5 | ACAGACAG | 0.0669
6 | GCCCAGCA | -0.301
7 | AATTTAAA | 0.171
8 | TTATCAAA | 0.283
9 | CGCGTAAA | 0.255
10 | ATTGTATA | 0.298
11 | ATCAGGCA | -0.0855
12 | AAAATTTT | 0.246
13 | ATAAAATG | 0.276
14 | AACCAGGC | -0.00725
15 | ACAAGTTA | 0.16
16 | CCGCCTGC | -0.278
17 | ACAGCAGG | -0.126
18 | CAGCGACG | -0.0734
19 | CTATCATA | 0.12
20 | ATGTAGCA | -0.00878
21 | CACATAAG | 0.053
22 | AGTGGAAC | -0.0961
23 | AATGATAA | 0.177
24 | GTACATAA | 0.135
25 | ACTTTATC | 0.169

Row | Sequence | PBM E-score
26 | AAAAGTGA | 0.132
27 | AATACACG | 0.0582
28 | ACATATAC | 0.146
29 | ACTACTAA | 0.0558
30 | TGTACCAA | 0.0503
31 | AAATCCAG | 0.249
32 | TCCTAAAA | -0.115
33 | GACGCTGC | -0.0366
34 | CTATTACA | 0.163
35 | AATTGGGG | -0.023
36 | AATTACGG | 0.235
37 | GCTGTAAC | 0.0596
38 | ACCCCCAT | -0.246
39 | AAAATTGC | 0.0358
40 | AGCCCTAG | -0.106
41 | GCATAACA | 0.157
42 | AGAGGTAA | -0.0121
43 | ATTTTCTC | 0.0752
44 | CAACCGCA | 0.00088
45 | CATCGCTA | 0.0613
46 | ATATCATA | 0.271
47 | AGTAAATA | 0.26
48 | ATTATCTC | 0.268
49 | TTCCCGAA | 0.115
50 | CACGGCCG | -0.0612

Row | Sequence | PBM E-score
51 | CGTTCTGA | -0.106
52 | GGAACAAA | 0.311
53 | ATTAGTGC | 0.299
54 | CATTAATA | 0.193
55 | TCCGCAAA | 0.0357
56 | ATTAGGTC | 0.286
57 | GACTGCAA | -0.0662
58 | CCTAATTC | 0.036
59 | AAAGAAAA | 0.18
60 | TACTGAAA | 0.273
61 | CCTACACG | -0.251
62 | AAAAATTT | 0.145
63 | AAATAATC | 0.0637
64 | AGGACACA | 0.0983
65 | CGATGGAC | -0.0566
66 | CTTAGGTC | -0.0924
67 | GAACAAAC | 0.227
68 | GTTAGTTA | 0.169
69 | ATACGTTA | 0.0384
70 | CGCTGGTC | -0.307
71 | AAATATTC | 0.162
72 | AGTTGTGG | 0.271
73 | GTCGCGAA | -0.0136
74 | CAGTAATC | 0.0876
75 | GAAACGAA | 0.255

Row | Sequence | PBM E-score
76 | ACGAAAAG | 0.153
77 | ATAAAGAA | 0.26
78 | AGGTTACA | -0.0016
79 | GGCTACGA | -0.0605
80 | CTGACTTA | 0.16
81 | CAATCAAC | 0.217
82 | AAACCTCG | -0.132
83 | CAAGTATA | -0.0229
84 | ATGGTGGA | -0.062
85 | ATATTCAC | 0.254
86 | TATATACA | 0.226
87 | ATTAATCA | 0.287
88 | GTTACAAA | 0.225
89 | AAAATGGA | 0.309
90 | CCAGTAAC | 0.0196
91 | TAAAAACA | 0.246
92 | CAATAGAC | 0.111
93 | GAAAGCAC | 0.112
94 | ATTGCAAA | 0.0883
95 | GTTTGTCA | 0.133
96 | ATTAATCG | 0.191
97 | GCTAATGA | 0.0606
98 | ATTATATG | 0.221
99 | ACTAATCA | 0.255
100 | AATATTCA | 0.223

Row | Sequence | PBM E-score
101 | ATTTTTAA | 0.295
102 | TGAACAAA | 0.248
103 | CCGATGTC | 0.0178
104 | CAAATAAA | 0.197
105 | TGTTCTAA | 0.256
106 | AATCGACC | -0.00549
107 | GTGTAGTA | 0.0243
108 | AATGCATT | 0.258
109 | GTGAGTAA | 0.154
110 | ATGTGAAA | 0.134
111 | ACCTCCTC | -0.145
112 | ACACGTAA | 0.217
113 | AGAATCGG | -0.0519
114 | AATACACT | 0.259
115 | GTCATCCA | 0.0539
116 | GGATAACA | 0.116
117 | GGCTGCAC | -0.206
118 | CTTCTGAA | 0.0313
119 | ACCATATA | 0.285
120 | CTGCATTA | -0.0676
121 | TCACAAAA | 0.206
122 | ATAATTGA | 0.308
123 | GGAATCGA | -0.059
124 | ACATCTTC | 0.0249
125 | AAATAATA | 0.307

Row | Sequence | PBM E-score
126 | GATAATCA | 0.221
127 | ATAAAACG | 0.206
128 | GGAGCAAA | 0.016
129 | ATAAGATG | 0.176
130 | TATTTCCA | 0.00077
131 | AGTGCATA | -0.0677
132 | ACCATGCG | 0.0314
133 | ATAGAGCA | 0.0256
134 | GTTGGTAA | 0.149
135 | ATTAAATA | 0.268
136 | AATTATCG | 0.267
137 | CGTCAATC | 0.0678
138 | ATTAGTTA | 0.291
139 | CAATATGG | -0.00272
140 | ATATTTAA | 0.339
141 | GGATGATA | 0.122
142 | ACATATAA | 0.29
143 | GCTCCTCC | -0.294
144 | AGCGTCGA | 0.124
145 | CTCACGAA | 0.05
146 | ACTATTAA | 0.123
147 | ATTGTTCA | 0.159
148 | TTAGTAAA | 0.295
149 | AATAATCT | 0.31
150 | CTCTTTGC | 0.00066

Row | Sequence | PBM E-score
151 | TAATATTA | 0.347
152 | GCATTCAA | 0.0939
153 | ATCCGTTC | 0.057
154 | AAGTAAAC | 0.0216
155 | ACGCGAGT | 0.087
156 | CTGAGGAA | -0.0654
157 | ATTACAAT | 0.125
158 | ATGACGTG | 0.127
159 | ACGTCCTA | 0.00661
160 | GCAAATCC | 0.156
161 | AGAAGTCG | 0.0232
162 | AGCCAACG | 0.0109
163 | AGATGATA | 0.08
164 | GCTAATTA | 0.279
165 | CGATCGTA | 0.126
166 | CCTGAACG | -0.154
167 | CATGAATA | 0.0196
168 | AAGCCTGG | -0.0378
169 | ATTAAAGG | 0.199
170 | ATAATGTC | 0.195
171 | AGCCCACA | -0.117
172 | ACAGAGGA | -0.00698

Reference: the supplement of paper PMC3334620
